Shown are actives, neighbours in structure and some others; about 7.9% of the full set was active somewhere.
KB-V1 MDR tox: kills drug-selected multidrug resistant KB-V1 cells | KB-V1 MDR cells viability, CellTiter-Glo, 72 h | Potency, µM (series often up to 46.1 µM), most hits filed as cytotoxic | actives 3.4% (n = 400,000); further: on the % scale 0 is the no-effect control and ±100 the full control effect; nearly all actives have a fitted effect of over 60% in size
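Drug-selected KB-V1 cells, grown in DMEM lacking phenol red with 10% FBS, receive compound titrations; after three days at 37 degrees C, surviving cell ATP is quantified by CellTiter-Glo luminescence and responses normalized and curve-fitted.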
MCF10A rereplic: inducers of DNA re-replication in MCF 10A breast cells. AID 624296. MCF 10A DNA re-replication, Hoechst nuclear intensity, 48 h. Potency, µM (doses to about 46.1 µM), for the others: at the highest dose activity, positive = re-replication, most hits filed as activators. actives 2.9% (n = 350,000); further: % of control where 0% means no effect; nearly all actives have a fitted effect of over 50% in size
HT1080NT lethal: kills 2HG-producing HT-1080-NT fibrosarcoma cells. HT-1080-NT fibrosarcoma viability, CellTiter-Glo ATP luminescence, 48 h. Potency, µM (doses to about 46.1 µM), for the others: at the top dose activity, negative = less viability, hits mostly cytotoxic. actives 1.6% (n = 360,000). AID 686970;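 further: NT is the 2HG producing partner of a matched IDH1 knockdown line; 0% = DMSO-treated cells and -100% = media-only wells without cells; nearly all actives have a fitted effect of over 55% in size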
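A 48-hour cytotoxicity screen used HT-1080-NT cells plated 2 hours before compound delivery. ATP-based CellTiter-Glo luminescence measured viability, normalized to DMSO and no-cell controls.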
HT1080 IDH1KD tx: kills HT-1080 cells with IDH1 knockdown; HT-1080 IDH1 knockdown viability, ATP luminescence, 48 h; Potency, µM (titrated, usually from 46.1 µM), for inactives: top-dose activity, negative = toxicity, usual class: cytotoxic; actives 2% (n = 360,000);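 further: 0% = DMSO wells and -100% = cell-free medium wells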
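Cytotoxicity counter-line: IDH1KD HT-1080, 48 h, CellTiter-Glo. Curves classed by r2, magnitude and activity.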
SW480 rereplic: inducers of DNA re-replication in SW480 colon cancer cells. SW480 DNA re-replication, Hoechst DNA content imaging, 48 h. Potency, µM (top dose mostly 46.1 µM), for inactives: at the highest dose re-replication activation, hits mostly activators. actives 1.8% (n = 340,000). AID 624297; further: % of control where 0% means no effect; nearly all actives have a fitted effect of over 55% in size
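Image-based DNA-content assay: after two days of treatment, nuclei were labelled with the DNA dye Hoechst and imaged, and hits were compounds raising the count of nuclei showing high fluorescence intensity.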
KB-3-1 tox: kills parental KB-3-1 adenocarcinoma cells. AID 1347075. Potency, µM (doses to about 46.1 µM), actives largely listed as cytotoxic. actives 1.4% (n = 400,000). KB-3-1 viability, CellTiter-Glo ATP luminescence, 72 h; further: on the % scale 0 is the no-effect control and ±100 the full control effect; nearly all actives have a fitted effect of over 60% in size
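72 h, 37 °C compound treatment of KB-3-1 parental cells; CellTiter-Glo added, 10 min, luminescence read. Data corrected against DMSO-only plates and normalized before curve fitting.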
The depositor's hits bear a star; i = inactive; ? = inconclusive; · = not tested or not shown; [ ] = another dose, or the depositor's remark. The call rests on the fitted dose curve; in most records, active means well fitted curve in the direction sought with a large enough effect; inconclusive means small, poorly fitted or top-dose-only effect, or another doubt; inactive means no such curve, though single readings can be large; an effect the other way counts as inactive or inconclusive. Potency means the concentration at half of the fitted maximal effect.

SMILES | KB-V1 MDR tox | MCF10A rereplic | HT1080NT lethal | HT1080 IDH1KD tx | SW480 rereplic | KB-3-1 tox
O=C(Nc1ccccc1Cl)c1cc(C2CCCCN2C(=O)c2ccccc2)on1 (stereo not given) | i | · | 19% | ? | · | i
CC(Oc1ccc(Cl)cc1Cl)C(=O)Nc1ccc(O)cc1 (stereo not given) | i | 4% | -19% | 0% | -2% | i
CCCn1nc(C(=O)Nc2ccc3c(c2)OCCO3)c2ccccc2c1=O | 16µM* | 4% | -8% | -3% | -2% | i
CCOC(=O)N1CCN(C(=O)COc2cccc3c2CCN(Cc2ccc(F)cc2)C3=O)CC1 | ? | 1% | -7% | -14% | -3% | ?
Clc1ccc(CNc2ncnc3[nH]ncc23)c(Cl)c1 | i | 17% | -3% | -1% | -6% | i
CCc1nnc(NC(=O)C2CCN(c3ncnc4sc(C)c(C)c34)CC2)s1 | ? | 2% | 4% | 6% | -12% | i
COC(=O)c1ccc(NC(=O)COc2ccc3c(c2)OCO3)cc1 | i | -1% | -12% | ? | 0.41µM* | i
Cc1c(Cl)cccc1NC(=O)c1ccc2c(c1)CCCN2S(C)(=O)=O | i | · | · | · | · | i
Cc1cccc(C(C)C)c1NC(=O)c1ccc2c(c1)CCCN2S(C)(=O)=O | i | · | · | · | · | i
O=C(Nc1ccc(-c2nc3ccc(NC(=O)c4cccs4)cc3[nH]2)cc1)c1cccs1 | i | ? | · | · | ? | 6.5µM*
COc1c(F)cc2[nH]c3c(c2c1F)CCNC3=O | ? | -2% | · | · | -20%[9.22 µM] | i
N#CC1=C(N)C2=CCCC[C@H]2[C@H](c2ccc(Br)cc2)C1(C#N)C#N | i | 16µM* | -4% | -5% | ? | i
CCCC(=O)NCC1(N(C)C)CCCCC1 | i | · | · | · | · | ?
CCOc1ccc(-c2n[nH]c(C)c2-c2ccccc2OC)c(O)c1 | i | 13µM* | ? | ? | ? | ?
COc1ccc(-n2ncc3c(SCC(=O)N4CCN(c5ccccc5OC)CC4)ncnc32)cc1 | 9.2µM* | ? | -3% | -1% | 1% | i
CC(OC(=O)/C=C/c1ccc2ccccc2n1)C(=O)N(C)c1ccccc1 (stereo not given) | ? | -1% | 9% | 13% | 2% | ?
O=C(CC(SCc1ccco1)c1ccc(O)cc1)c1cccs1 (stereo not given) | i | ? | -12% | -4% | -3% | 21µM*
COc1ccc(C(=O)C(OC(=O)c2ccccc2Cl)c2ccccc2)cc1 (stereo not given) | i | 1% | 5% | 0% | -11% | i
Cc1ccc(OCc2cc(C(=O)N(C)CCc3ccccn3)no2)cc1C | i | ? | -5% | -1% | ? | i
CCOC(=O)c1cc(-c2ccc(C)cc2)n(CCC(=O)Nc2ccc(C(C)C)cc2)c1C | ? | · | · | · | · | 18µM*
Cc1cc(C)nc(Nc2ncc(O)n2-c2ccc(C)c(C)c2)n1 | 12µM* | 15% | 6% | ? | -1% | i
Cc1ccc(C(C)C)c(OCC(=O)Nc2ccc(-c3nc4ncccc4o3)cc2C)c1 | i | · | · | · | · | i
CCOC(=O)c1[nH]c(C)c(C(=O)OC(C)C(=O)Nc2ncc(Cl)cc2Cl)c1C (stereo not given) | 13µM* | ? | -24% | -29% | -1%[9.22 µM] | ?
CCCCOn1c(C)c(C(=O)OCC)c2c3nonc3ccc21 | 8.2µM* | ? | -2% | 0% | 19% | i
COC(=O)c1cc(=O)n(Cc2cccs2)c(=Nc2ccccc2)s1 | ? | 10µM* | -22% | -5% | 6% | i

Compound activity as filed in PubChem BioAssay.
